We go through 55 compounds from PubChem BioAssay AID485297 (National Center for Advancing Translational Sciences (NCATS), 2010).

In all, about 320,000 compounds went through this assay and about 9,100 (2.8%) were called active. Another 3% or so got no clear call; they are omitted. Shown is part of a subset that was picked to be rich in actives. Values without a mark were called inactive. Calls come from the whole dose curve; as a rule, active = well fitted activation curve with a large enough effect; inconclusive = small, poorly fitted or top-dose-only effect; inactive = no such curve, though single readings can be large or run the other way.
Potency is the fitted concentration of half-maximal effect.

A short description of the test: qHTS Assay for Rab9 Promoter Activators. For activation, negative = inhibition: % of control where 0% means no effect. Note: nearly all actives have a fitted effect of over 60% in size. The settings on record: Huh7 Rab9 promoter-luciferase reporter, luminescence, 24 h; series mostly up to 9.22 µM; activation, negative = inhibition: at the top concentration. In a few lines:
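Huh7 cells stably carrying Rab9 promoter–luciferase reporter, plated 1500 cells/well, compound added after 2 h and incubated 24 h at 37 °C; luciferase luminescence then read after 10 min with detection reagent.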
(In general: qHTS replaces the single test concentration by a dilution series.)
Turning to `CCC(=O)N1CCCc2ccccc21`, the “activation, negative = inhibition” value was -0.452%.
Turning to `O=C(Nc1cccnc1)c1cc(Cl)ccc1Cl`, the “activation, negative = inhibition” value was 0.754%.
Regarding `O=C(CN1CCN(C2CCS(=O)(=O)C2)CC1)N1N=C(c2ccc(Cl)cc2)CC1c1ccco1` (stereo not given), the “activation, negative = inhibition” value was -4.64%.
Turning to `O=C(O)c1ccc(N=NN2CCOCC2)cc1`, the “activation, negative = inhibition” value was -0.19%.
On to `CCCc1cc(C(=O)Nc2ccc(Cl)cn2)cs1`, for which the Potency was 0.447 µM (active).
As to `O=C(Nc1cccc(CCc2ccccn2)c1)c1ccc(Cl)cc1`, the “activation, negative = inhibition” value was -8.69%.
Take `COc1ccc2c3c(c(=O)oc2c1)C1O[C@](CCCCN2C(=O)c4ccccc4C2=O)(Cc2c1ccc1ccccc21)O3`: the “activation, negative = inhibition” value is -1.17% [at 1.84 µM].
For the compound `O=C(Nc1ncccc1O)c1ccc(S(=O)(=O)N2CCCC2)cc1`, the “activation, negative = inhibition” value was 0.0374%.
Still for that read-out and setting: with `CCN(CC)CCn1c2c(c(SCC(=O)Nc3nc4ccccc4s3)nc1=O)CCCC2` the figure was 0.858%.
On to `CCC(=O)Nc1sc(C(=O)Nc2ccccc2)c(C)c1C(=O)OC`, for which the Potency is 0.891 µM (active).
Take `Cc1c(NC(=O)CSCc2ccccc2)cccc1C(=O)O`: the “activation, negative = inhibition” value is 2.13%.
Consider `CC(Sc1nnc(-c2cccs2)n1C1CC1)C(=O)NCC1CCCO1` (stereo not given), for which the “activation, negative = inhibition” value was -8.6%.
Regarding `Cc1ccc(C(=O)CNc2ccc(F)cc2)cc1`, the “activation, negative = inhibition” value is 0.986%.
Still for that read-out and setting: then `CN(C)c1nc(=Nc2cccc(Cl)c2)ss1`, with 0.0085%; and `COc1ccc(S(=O)(=O)N2CCN(CC(=O)NCC3(N4CCOCC4)CCCCC3)CC2)cc1`, with -6.43%; and `Cc1ccc2c(c1)C1CN(C)CCC1N2S(=O)(=O)c1cccc(F)c1` (stereo not given), with -2.38%.
Regarding `COc1ccc(-c2noc(CN(C)S(=O)(=O)c3ccc(C)cc3)n2)cc1`, the “activation, negative = inhibition” value was 8.74%.
On to `CC(C)(CSc1nncn1/N=C/c1ccco1)NS(=O)(=O)c1ccc(Cl)cc1`, for which the “activation, negative = inhibition” value is -3.33%.
On to `CCOC(=O)N1CCC(NC(=O)CCc2ccccc2)CC1`, for which the “activation, negative = inhibition” value is 4.41%.
In the case of `CCCCc1ccc(NS(=O)(=O)c2cccc(C(=O)N3CCCN(C)CC3)c2)cc1`, the “activation, negative = inhibition” value is -0.577%.
For `O=C(O)c1ccc2c(c1)C(=O)N(c1ccc(/C=C/C(=O)c3ccccc3)cc1)C2=O`, the “activation, negative = inhibition” value is 21.8%.
On to `COc1ccc(C(=O)CSc2nc(C)cc(C)n2)cc1[N+](=O)[O-]`, for which the “activation, negative = inhibition” value was -0.448%.
Turning to `COc1cccc(/C=C2\C=C(c3ccc(C)cc3)OC2=O)c1OC(C)=O`, the “activation, negative = inhibition” value was 1.65%.
`CC(C)(C)OC(=O)N/N=C/c1ccc(C(=O)O)cc1`: the “activation, negative = inhibition” value is 10.3%.
Regarding `Cc1ccc(F)c(NC(=O)CCc2ccccc2)c1`, the Potency was 2.82 µM (active).
For `CC(C(=O)NC1CCCC1)N1CCN(S(=O)(=O)c2ccccc2Cl)CC1` (stereo not given), the “activation, negative = inhibition” value was -5%.
With `Cc1cc(/C=C2/C(=N)N3C(=NC2=O)SN=C3S(C)(=O)=O)c(C)n1-c1ccccc1`, the Potency was 3.55 µM (active).
For the compound `CC(C)(C)C(=O)CSc1ccc(S(=O)(=O)N2CCCC2)cn1`, the “activation, negative = inhibition” value is 11%.
Same read-out and setting: with `CCn1nc(C(=O)Nc2ccc(N3CCOCC3)cc2)c2ccccc2c1=O` the figure was 1.14%.
`c1ccc(-n2ncc3c(N4CCCC4)ncnc32)cc1`: the Potency is 0.501 µM (active).
For `Cc1ccc(SCCSc2ncccn2)cc1`, the Potency is 2 µM (active).
With `Cc1noc(C)c1CCC(=O)N1CCCC(CO)(Cc2ccccc2)C1` (stereo not given), the Potency is 3.55 µM (active).
Take `Cc1cnc(NC(=O)c2ccc(Cl)nc2)s1`: the Potency was 2.82 µM (active).
With `O=C(NC1CCCC1)c1cc(-c2ccccc2)on1`, the Potency is 2 µM (active).
On to `Nc1nonc1-c1noc(-c2ccc(Br)o2)n1`, for which the “activation, negative = inhibition” value was 4.09%.
In the case of `O=C(C1Cc2ccccc2CN1C(=O)c1ccco1)N1CCN(c2ccccc2)CC1` (stereo not given), the “activation, negative = inhibition” value was -0.202%.
Same read-out and setting: then `O=C(CN1C(=O)c2ccccc2S1(=O)=O)NC1CCCCC1`, with 15%.
For the compound `C=CCN1C(=O)C(Cc2cccc(Cl)c2)S/C1=N/N=C/c1ccco1` (stereo not given), the “activation, negative = inhibition” value is -2.42%.
For `COc1ccc(-c2noc(CCCC(=O)NC3CCCC3)n2)cc1OC`, the “activation, negative = inhibition” value was -5.38%.
Consider `Cc1ccc2nc(SCC(=O)NC3CCCC3)[nH]c2c1`, for which the “activation, negative = inhibition” value was -4.55%.
Consider `COc1cccc(OCC(=O)Nc2ccccc2C(N)=O)c1`, for which the Potency was 2.82 µM (active).
As to `Cc1ccccc1-c1nc(C#N)c(NCc2ccco2)o1`, the “activation, negative = inhibition” value was -9.43%.
In the case of `Cc1ccc(Oc2cnn(-c3ccccc3)c(=O)c2Br)cc1`, the “activation, negative = inhibition” value was 0.736%.
The same measure, in the same setting: with `COC(=O)c1ccc(NCC(=O)N2CCCCCC2)cc1` the figure was -45%.
For the compound `COc1ccc(C(=O)NCc2ccc(C)cc2)cc1S(=O)(=O)N1CCCC1`, the “activation, negative = inhibition” value is 13%.
The same measure, in the same setting: with `CCOc1ccc(C(=O)CCC(=O)NC2=NCCS2)cc1` the figure was 0.981%.
In the case of `Cc1ccnc(NC(=O)CCCOc2ccccc2)c1`, the “activation, negative = inhibition” value was 1.3%.
Take `Cc1ccc(NC(=O)CN(C)CC(=O)Nc2cccc(F)c2)cc1[N+](=O)[O-]`: the “activation, negative = inhibition” value was -18.7%.
In the case of `CN(C(=O)Cn1nnc(-c2ccc(F)cc2)n1)C1CCS(=O)(=O)C1` (stereo not given), the “activation, negative = inhibition” value was -6.86%.
Regarding `CCOc1ccc(N2C(=O)CSC2=NC#N)cc1`, the “activation, negative = inhibition” value was -2.64%.
Still for that read-out and setting: then `CCOC(=O)c1sc(N)c(C#N)c1COC(=O)C1=COCCO1`, with 0.625%.
`CCOC(=O)c1c(C)[nH]c(C(=O)OCC(=O)c2ccc(OC)cc2OC)c1C`: the “activation, negative = inhibition” value is 3.1%.
`N/C(=N\OC(=O)N1c2ccccc2Sc2ccccc21)c1ccc(Br)cc1`: the “activation, negative = inhibition” value is -1.25%.
On the same count and under the same terms, then `CC(=O)Nc1ccc(NC(=O)CCN2C(=O)C3CC=CCC3C2=O)cc1` (stereo not given), with -1.96%; and `COc1ccc([C@H]2CC(=O)C=C(/C=C/c3ccc(Cl)cc3)C2)cc1`, with 4.04%.
